Several values for one entry are separate records, joined by “and”; a condition that tells them apart may be missing. Equal entries are not always repeated. The campaign covered roughly 5,500 compounds. About 2,000 (36%) were called active. Not shown: some 18% with an inconclusive outcome. Rule as the data show it: active = normalized growth mostly below about 0.91 (no sharp cut-off); inconclusive = no clear call, values can overlap the other calls; inactive = mostly above about 0.92. The list shows a part of the results.
Test: chemical genetic growth profiling, strain panel (AID 1159580);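 also: tested at 20 µM; growth read once vehicle control cultures reached saturation at 30 °C; 1 = growth at the plate median or of vehicle wells; lower values mean less growth of the strain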
Settings: S. cerevisiae deletion strains, growth OD

Measured: normalized growth

Cc1cc(-c2ccccc2)nnc1NCCN1CCOCC1
inactive: locus YAL013W, strain DEP1, hits give low values 1 | locus YAL021C, strain ccr4, hits give low values 0.985 | locus YAL026C, strain drs2, hits give low values 0.991 | locus YAL030W, strain snc1, hits give low values 0.986 | locus YBL061C, strain skt5, hits give low values 0.991 | locus YBR009C, strain hhf1, hits give low values 0.989 | locus YBR021W, strain FUR4, hits give low values 0.999 | locus YBR023C, strain chs3, hits give low values 0.989 | locus YBR171W, strain sec66, hits give low values 0.977 | locus YBR229C, strain ROT2, hits give low values 1.01 | locus YBR231C, strain swc5, hits give low values 0.989 | locus YBR279W, strain paf1, hits give low values 0.986 | locus YCL011C, strain gbp2, hits give low values 0.983 | locus YCL016C, strain dcc1, hits give low values 0.984 | locus YCL029C, strain bik1, hits give low values 0.964 | locus YCL061C, strain MRC1, hits give low values 0.985 | locus YCL069W, strain vba3, hits give low values 0.988 | locus YCR088W, strain abp1, hits give low values 0.99 | locus YDL005C, strain med2, hits give low values 0.99 | locus YDL035C, strain GPR1, hits give low values 1.03 | locus YDL040C, strain nat1, hits give low values 0.992 | locus YDL074C, strain BRE1, hits give low values 0.986 | locus YDL101C, strain DUN1, hits give low values 0.995 | locus YDL134C, strain PPH21, hits give low values 1.01 | locus YDL185W, strain tfp1, hits give low values 0.941 | locus YDL192W, strain arf1, hits give low values 0.974 | locus YDR001C, strain nth1, hits give low values 0.99 | locus YDR069C, strain doa4, hits give low values 1 | locus YDR101C, strain arx1, hits give low values 0.977 | locus YDR137W, strain rgp1, hits give low values 0.991 | locus YDR150W, strain NUM1, hits give low values 0.992 | locus YDR159W, strain sac3, hits give low values 1.01 | locus YDR162C, strain NBP2, hits give low values 1.01 | locus YDR195W, strain ref2 0.974 | locus YDR297W, strain sur2, hits give low values 0.997 | locus YDR318W, strain mcm21, hits give low values 0.98 | locus YDR334W, strain swr1, hits give low values 0.983 | locus YDR335W, strain msn5, hits give low values 0.986 | locus YDR388W, hits give low values 0.986 | locus YDR392W, strain spt3, hits give low values 0.924 | locus YDR502C, strain sam2, hits give low values 1 | locus YEL003W, strain gim4, hits give low values 0.998 | locus YEL037C, strain rad23, hits give low values 0.994 | locus YEL061C, strain CIN8 (second series), hits give low values 0.991 | locus YEL061C, strain CIN8, hits give low values 0.997 | locus YER015W, strain faa2, hits give low values 0.997 | locus YER016W, strain bim1, hits give low values 1 | locus YER110C, hits give low values 0.982 | locus YER111C, strain swi4, hits give low values 0.985 | locus YER155C, strain BEM2 (second series), hits give low values 1 | locus YER155C, strain BEM2, hits give low values 1 | locus YER167W, strain BCK2, hits give low values 1 | locus YFR010W, strain ubp6, hits give low values 0.992 | locus YGL078C, strain dbp3, hits give low values 0.991 | locus YGL086W, strain mad1, hits give low values 1.01 | locus YGL167C, strain pmr1, hits give low values 0.991 | locus YGL173C, strain kem1, hits give low values 0.983 | locus YGL227W, strain vid30, hits give low values 0.987 | locus YGL240W, strain doc1, hits give low values 0.974 | locus YGL248W, strain PDE1, hits give low values 1.02 | locus YGL253W, strain hxk2, hits give low values 0.987 | locus YGR078C, strain PAC10, hits give low values 1 | locus YGR135W, strain pre9, hits give low values 0.993 | locus YGR229C, strain SMI1, hits give low values 1.03 | locus YGR252W, strain gcn5, hits give low values 1.13 | locus YHR013C, strain ard1, hits give low values 0.983 | locus YHR027C, strain rpn1, hits give low values 0.987 | locus YHR030C, strain SLT2, hits give low values 1 and 0.966 | locus YHR079C, strain IRE1 (second series), hits give low values 0.972 | locus YHR079C, strain IRE1, hits give low values 0.961 | locus YHR094C, strain hxt1, hits give low values 0.969 | locus YHR129C, strain ARP1, hits give low values 0.996 | locus YHR142W, strain chs7, hits give low values 0.981 | locus YHR200W, strain rpn10, hits give low values 0.97 | locus YIL066C, strain RNR3, hits give low values 1.01 | locus YIL073C, strain SPO22, hits give low values 0.953 | locus YIL125W, strain kgd1, hits give low values 0.977 | locus YIR030C, strain dcg1, hits give low values 0.979 | locus YJL092W, strain hpr5, hits give low values 0.988 | locus YJL095W, strain BCK1 (second series), hits give low values 0.99 | locus YJL095W, strain BCK1, hits give low values 0.976 and 0.961 | locus YJL115W, strain asf1, hits give low values 0.991 | locus YJL129C, strain trk1, hits give low values 0.968 | locus YJL134W, strain LCB3, hits give low values 1.01 | locus YJL154C, strain vps35, hits give low values 1 | locus YJL164C, strain tpk1, hits give low values 0.987 | locus YJL166W, strain qcr8, hits give low values 0.993 | locus YJL168C, strain set2, hits give low values 0.973 | locus YJL187C, strain SWE1 (second series), hits give low values 0.997 | locus YJL187C, strain SWE1, hits give low values 0.986 | locus YJR043C, strain POL32, hits give low values 0.99 | locus YJR066W, strain TOR1, hits give low values 0.918

From PubChem BioAssay AID1159580 (chemical genetic matrix, 2015)
